# Many of the other results were omitted from the sample, so the strongest signals are more common in it than they were.
# How the values were obtained:
# Test in all cases: glycan array binding signal (z-score within array); higher = stronger binding
# Conditions in all cases: glycan notation: IUPAC condensed, linker removed
# [1] = target: Fuc(a1-2)Gal(b1-3)GalNAc(a1-3)[Fuc(a1-2)]Gal(b1-4)GlcNAc
# Outline: (§1)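 Arrays were curated from the Consortium for Functional Glycomics database, 3228 in total, and kept only where the protein sequence was available. Binding is expressed as a within-array Z-score. This score was averaged across arrays of the same protein sequence at different concentrations or buffers and across linkers, and negative values can be read as non-binding.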
# [2] = target: Fuc(a1-2)Gal(b1-3)GlcNAc(b1-3)[Gal(b1-4)GlcNAc(b1-6)]Gal(b1-4)Glc
# Outline: as §1
# [3] = target: Fuc(a1-2)Gal(b1-4)[Fuc(a1-3)]GlcNAc(b1-3)GalNAc
# Outline: as §1
# [4] = target: Fuc(a1-2)[Gal(a1-3)]Gal(b1-4)GlcNAc(b1-3)GalNAc
# Outline: as §1
# [5] = target: Fuc(a1-2)[GalNAc(a1-3)]Gal(b1-4)GlcNAc(b1-3)GalNAc
# Outline: as §1
# [6] = target: Fuc(a1-2)[GalNAc(a1-3)]Gal(b1-4)[Fuc(a1-3)]GlcNAc
# Outline: as §1
# [7] = target: Fuc(a1-3)[Gal(b1-4)]GlcNAc(b1-2)Man(a1-3)[Fuc(a1-3)[Gal(b1-4)]GlcNAc(b1-2)Man(a1-6)]Man(b1-4)GlcNAc(b1-4)[Fuc(a1-6)]GlcNAc
# Outline: as §1
# [8] = target: Fuc(a1-3)[Gal(b1-4)]GlcNAc(b1-3)Gal(b1-3)[Fuc(a1-4)]GlcNAc
# Outline: as §1
# [9] = target: Fuc(a1-3)[Gal3S(b1-4)]GlcNAc
# Outline: as §1
# [10] = target: Fuc(a1-4)GlcNAc
# Outline: as §1
# [11] = target: Gal(a1-3)Gal(b1-4)GlcNAc(b1-6)GalNAc
# Outline: as §1
# [12] = target: Gal(a1-4)Gal(b1-4)GlcNAc(b1-3)Gal(b1-4)Glc
# Outline: as §1
# [13] = target: Gal(b1-3)GlcNAc(b1-2)Man(a1-3)[Gal(b1-3)GlcNAc(b1-2)Man(a1-6)]Man(b1-4)GlcNAc(b1-4)[Fuc(a1-6)]GlcNAc
# Outline: as §1
# [14] = target: Gal(b1-3)GlcNAc(b1-2)Man(a1-3)[GlcNAc(b1-4)][Gal(b1-3)GlcNAc(b1-2)Man(a1-6)]Man(b1-4)GlcNAc(b1-4)GlcNAc
# Outline: as §1
# [15] = target: Gal(b1-3)[Fuc(a1-4)]GlcNAc(b1-6)GalNAc
# Outline: as §1
# [16] = target: Gal(b1-4)GalNAc(b1-3)[Fuc(a1-2)]Gal(b1-4)GlcNAc
# Outline: as §1
# [17] = target: Gal(b1-4)GlcNAc
# Outline: as §1
# [18] = target: Gal(b1-4)GlcNAc(b1-2)[Gal(b1-4)GlcNAc(b1-4)]Man(a1-3)[GlcNAc(b1-4)][Gal(b1-4)GlcNAc(b1-2)[Gal(b1-4)GlcNAc(b1-6)]Man(a1-6)]Man(b1-4)GlcNAc(b1-4)GlcNAc
# Outline: as §1
# [19] = target: Gal(b1-4)GlcNAc(b1-3)Gal(b1-4)GlcNAc(b1-2)Man(a1-3)[Gal(b1-4)GlcNAc(b1-3)Gal(b1-4)GlcNAc(b1-2)Man(a1-6)]Man(b1-4)GlcNAc(b1-4)[Fuc(a1-6)]GlcNAc
# Outline: as §1
# [20] = target: Gal(b1-4)GlcNAc(b1-3)Gal(b1-4)GlcNAc(b1-3)Gal(b1-4)GlcNAc(b1-2)Man(a1-3)[Gal(b1-4)GlcNAc(b1-3)Gal(b1-4)GlcNAc(b1-3)Gal(b1-4)GlcNAc(b1-2)Man(a1-6)]Man(b1-4)GlcNAc(b1-4)GlcNAc
# Outline: as §1
# [21] = target: Gal(b1-4)GlcNAc(b1-3)Gal(b1-4)GlcNAc(b1-6)[Gal(b1-3)]GalNAc
# Outline: as §1
# [22] = target: Gal6S(b1-4)Glc
# Outline: as §1
# [23] = target: GalNAc(a1-3)GalNAc
# Outline: as §1
# [24] = target: GalNAc(b1-3)Gal
# Outline: as §1
# [25] = target: GalNAc(b1-3)Gal(a1-4)Gal(b1-4)GlcNAc(b1-3)Gal(b1-4)Glc
# Outline: as §1
# [26] = target: GalNAc6S(b1-4)GlcNAc
# Outline: as §1
# [27] = target: GlcA(b1-3)Gal
# Outline: as §1
# [28] = target: GlcNAc(b1-2)Man(a1-3)[GlcNAc(b1-2)Man(a1-6)]Man(b1-4)GlcNAc(b1-4)[Fuc(a1-6)]GlcNAc
# Outline: as §1
# [29] = target: GlcNAc(b1-2)Man(a1-3)[GlcNAc(b1-4)][GlcNAc(b1-2)Man(a1-6)]Man(b1-4)GlcNAc(b1-4)[Fuc(a1-6)]GlcNAc
# Outline: as §1
# [30] = target: GlcNAc(b1-3)Gal(b1-4)GlcNAc
# Outline: as §1
# [31] = target: GlcNAc(b1-3)Gal(b1-4)GlcNAc(b1-3)Gal(b1-4)GlcNAc(b1-2)Man(a1-3)[GlcNAc(b1-3)Gal(b1-4)GlcNAc(b1-3)Gal(b1-4)GlcNAc(b1-2)Man(a1-6)]Man(b1-4)GlcNAc(b1-4)GlcNAc
# Outline: as §1
# [32] = target: GlcNAc(b1-3)[GlcNAc(b1-6)]Gal(b1-4)GlcNAc
# Outline: as §1
# [33] = target: Man(a1-3)[Man(a1-6)]Man(a1-6)[Man(a1-2)Man(a1-3)]Man(b1-4)GlcNAc(b1-4)GlcNAc
# Outline: as §1
# [34] = target: Man(b1-4)GlcNAc
# Outline: as §1
# [35] = target: Neu5Ac(a2-3)Gal(b1-3)GalNAc
# Outline: as §1
# [36] = target: Neu5Ac(a2-3)Gal(b1-3)GlcNAc(b1-2)Man
# Outline: as §1
# [37] = target: Neu5Ac(a2-3)Gal(b1-3)[GlcNAc(b1-6)]GalNAc
# Outline: as §1
# [38] = target: Neu5Ac(a2-3)Gal(b1-4)Glc
# Outline: as §1
# [39] = target: Neu5Ac(a2-3)Gal(b1-4)GlcNAc(b1-2)Man(a1-3)[GlcNAc(b1-4)][Neu5Ac(a2-3)Gal(b1-4)GlcNAc(b1-2)Man(a1-6)]Man(b1-4)GlcNAc(b1-4)GlcNAc
# Outline: as §1
# [40] = target: Neu5Ac(a2-3)Gal(b1-4)GlcNAc(b1-2)Man(a1-3)[Neu5Ac(a2-3)Gal(b1-4)GlcNAc(b1-2)Man(a1-6)]Man(b1-4)GlcNAc(b1-4)[Fuc(a1-6)]GlcNAc
# Outline: as §1
# [41] = target: Neu5Ac(a2-3)Gal(b1-4)GlcNAc(b1-3)Gal(b1-4)GlcNAc
# Outline: as §1
# [42] = target: Neu5Ac(a2-3)Gal(b1-4)GlcNAc(b1-3)Gal(b1-4)GlcNAc(b1-3)Gal(b1-4)GlcNAc(b1-2)Man(a1-3)[Neu5Ac(a2-3)Gal(b1-4)GlcNAc(b1-3)Gal(b1-4)GlcNAc(b1-3)Gal(b1-4)GlcNAc(b1-2)Man(a1-6)]GalNAc
# Outline: as §1
# [43] = target: Neu5Ac(a2-6)Gal(b1-4)GlcNAc(b1-2)Man
# Outline: as §1
# [44] = target: Neu5Ac(a2-6)Gal(b1-4)GlcNAc(b1-2)Man(a1-3)[Neu5Ac(a2-6)Gal(b1-4)GlcNAc(b1-2)Man(a1-6)]Man(b1-4)GlcNAc(b1-4)GlcNAc
# Outline: as §1
# [45] = target: Neu5Ac(a2-6)Gal(b1-4)GlcNAc(b1-2)Man(a1-6)Man(b1-4)GlcNAc(b1-4)GlcNAc
# Outline: as §1
# [46] = target: Neu5Ac(a2-6)Gal(b1-4)GlcNAc(b1-2)Man(a1-6)[Man(a1-3)]Man(b1-4)GlcNAc(b1-4)GlcNAc
# Outline: as §1
# [47] = target: Neu5Ac(a2-6)Gal(b1-4)GlcNAc(b1-3)Gal(b1-4)GlcNAc(b1-3)[Neu5Ac(a2-6)Gal(b1-4)GlcNAc(b1-3)Gal(b1-4)GlcNAc(b1-6)]GalNAc
# Outline: as §1
# [48] = target: Neu5Ac(a2-6)Gal(b1-4)GlcNAc(b1-3)Gal(b1-4)GlcNAc(b1-6)[Gal(b1-3)]GalNAc
# Outline: as §1
# [49] = target: Neu5Ac(a2-6)Gal(b1-4)GlcNAc6S
# Outline: as §1
# [50] = target: Neu5Gc(a2-3)Gal(b1-4)GlcNAc(b1-3)Gal(b1-4)GlcNAc(b1-2)Man(a1-3)[Neu5Gc(a2-3)Gal(b1-4)GlcNAc(b1-3)Gal(b1-4)GlcNAc(b1-2)Man(a1-6)]Man(b1-4)GlcNAc(b1-4)GlcNAc
# Outline: as §1
binder,measurement,setting,value
"Protein L(A-C2) (Finegoldia magna), Q51912 (protein) ADEPIDLEKLEEKRDKENVGNLPKFDNEVKDGSENPMAKYPDFDDEASTRFETENNEFEEKKVVSDNFFDQSEHPFVENKEETPETPETDSEEEVTIKANLIFANGSTQTAEFKGTFEKATSEAYAYADTLKKDNGEYTVDVADKGYTLNIKFAGKEKTPEEPKEEVTIKANLIYADGKTQTAEFKGTFEEATAEAYRYADALKKDNGEYTVDVADKGYTLNIKFAGKEKTPEEPKEEVTIKANLIYADGKTQTAEFKGTFEEATAEAYRYADLLAKENGKYTVDVADKGYTLNIKFAGKEKTPEEPKEEVTIKANLIYADGKTQTAEFKGTFAEATAEAYRYADLLAKENGKYTADLEDGGYTINIRFAGKKVDEKPEEKEQVTIKENIYFEDGTVQTATFKGTFAEATAEAYRYADLLSKEHGKYTADLEDGGYTINIRFAGKEEPEETPEKPEVQDGYASYEEAEAAAKEALKNDDVNKSYTIRQGADGRYYYVLSPVEAEEEKPEAQNGYATYEEAEAAAKKALENDPINKSYSIRQGADGRYYYVLSPVEAE",glycan array binding signal (z-score),[1],-0.969
same,glycan array binding signal (z-score),[2],-0.355
same,glycan array binding signal (z-score),[3],2.89
same,glycan array binding signal (z-score),[4],6.17
same,glycan array binding signal (z-score),[5],-0.485
same,glycan array binding signal (z-score),[6],3.52
same,glycan array binding signal (z-score),[7],1.71
same,glycan array binding signal (z-score),[8],0.052
same,glycan array binding signal (z-score),[9],-0.101
same,glycan array binding signal (z-score),[10],-0.933
same,glycan array binding signal (z-score),[11],-0.284
same,glycan array binding signal (z-score),[12],-0.164
same,glycan array binding signal (z-score),[13],0.716
same,glycan array binding signal (z-score),[14],0.568
same,glycan array binding signal (z-score),[15],3.16
same,glycan array binding signal (z-score),[16],-0.365
same,glycan array binding signal (z-score),[17],-0.975
same,glycan array binding signal (z-score),[18],-0.468
same,glycan array binding signal (z-score),[19],0.357
same,glycan array binding signal (z-score),[20],3.21
same,glycan array binding signal (z-score),[21],3.67
same,glycan array binding signal (z-score),[22],-0.354
same,glycan array binding signal (z-score),[23],-0.445
same,glycan array binding signal (z-score),[24],-0.354
same,glycan array binding signal (z-score),[25],0.127
same,glycan array binding signal (z-score),[26],-0.775
same,glycan array binding signal (z-score),[27],-0.562
same,glycan array binding signal (z-score),[28],2.85
same,glycan array binding signal (z-score),[29],-0.153
same,glycan array binding signal (z-score),[30],-0.623
same,glycan array binding signal (z-score),[31],1.91
same,glycan array binding signal (z-score),[32],-0.856
same,glycan array binding signal (z-score),[33],4.98
same,glycan array binding signal (z-score),[34],0.002
same,glycan array binding signal (z-score),[35],0.418
same,glycan array binding signal (z-score),[36],3.79
same,glycan array binding signal (z-score),[37],-0.278
same,glycan array binding signal (z-score),[38],0.38
same,glycan array binding signal (z-score),[39],-0.228
same,glycan array binding signal (z-score),[40],2.19
same,glycan array binding signal (z-score),[41],-1.1
same,glycan array binding signal (z-score),[42],3.85
same,glycan array binding signal (z-score),[43],0.253
same,glycan array binding signal (z-score),[44],-0.037
same,glycan array binding signal (z-score),[45],-0.51
same,glycan array binding signal (z-score),[46],0.298
same,glycan array binding signal (z-score),[47],3.89
same,glycan array binding signal (z-score),[48],0.761
same,glycan array binding signal (z-score),[49],-0.725
same,glycan array binding signal (z-score),[50],0.473
